High-throughput results (PubChem)
Abeta yeast res: qHTS for compounds that reverse cellular toxicity of Amyloid beta (A-beta) peptide in yeast: Primary Screen. yeast expressing A-beta42, growth rescue, OD600, 48 h; response scale: 0% DMSO, 100% iron-clioquinol control. Potency, µM (series often up to 46.1 µM), usual class: activators. hit rate 0.063% among 410,000. AID 1347071, 2019; further: nearly all actives have a fitted effect of over 55% in size
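Yeast growth medium received pinned compounds, then yeast cells expressing toxic A-beta were added; plates incubated at 30 C for 48 hr. Growth read as absorbance at 600 nm, normalized to DMSO and equimolar FeCl3 plus clioquinol controls.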
aSyn rescue: qHTS of alpha-syn Inhibitors; Potency, µM (top dose mostly 46.1 µM), usual class: activators; AID 652106, 2013; hit rate 0.14% among 370,000; Yeast expressing alpha-synuclein, growth rescue, BacTiter-Glo, 24 h; further: nearly all actives have a fitted effect of over 65% in size
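Galactose-induced alpha-syn yeast (OD600=0.02, raffinose-pregrown) + pinned cpd, 24 hr, 30 deg C; growth by BacTiter-Glo luminescence. Growth restoration scores as activation.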
FUS suppressor: qHTS for Suppressors of FUS Proteinopathy: Primary screen using FUS-linked yeast assay. S. cerevisiae FUS-expressing, growth rescue, OD600, 24 h. Potency, µM (top dose mostly 76.6 µM), usual class: activators. hit rate 0.24% among 390,000. AID 1347120, 2019; further: nearly all actives have a fitted effect of over 55% in size
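Cultures pregrown in 2.5% raffinose medium are shifted to minimal medium containing 2% galactose to express toxic FUS. Compounds are tested at several concentrations. After 24hr at 30C, growth is quantified at 600 nm absorbance.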
TDP43 rescue: qHTS of TDP-43 Inhibitors; hit rate 1.8% among 410,000; Potency, µM (top dose mostly 46.1 µM), hits mostly activators; TDP-43 expressing yeast growth rescue, BacTiter-Glo, 24 h; AID 652104, 2013; further: nearly all actives have a fitted effect of over 50% in size
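Yeast expressing TDP-43 (pregrown in raffinose, seeded at OD600=0.02 in galactose medium) exposed to compounds 24 hr at 30 deg C. Growth read by BacTiter-Glo luminescence; rescue of toxicity appears as increased signal.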
A number is an active result; . = inactive; ? = inconclusive; / = no result given. An excerpt weighted towards active compounds, which were near 2.1% of everything screened. The call rests on the fitted dose curve; in most records, active means well fitted curve in the direction sought with a large enough effect; inconclusive means small, poorly fitted or top-dose-only effect, or another doubt; inactive means no such curve, though single readings can be large; an effect the other way counts as inactive or inconclusive.

SMILES	Abeta yeast res	aSyn rescue	FUS suppressor	TDP43 rescue
COc1cc(/C=C/C(=O)N2CCC=CC2=O)cc(OC)c1OC	.	.	.	22.4µM
COC(=O)[C@]1(C)N[C@H](CN(C)S(=O)(=O)c2ccccc2)[C@@H]2C(=O)N(C)C(=O)[C@@H]21	.	.	.	.
CCCCCCCCN1C(=O)[C@H](CC(=O)NCc2ccccc2)C[C@@]2(C(=O)OCC)CCC=C12	.	.	?	.
N/C(=N\OC(=O)c1ccco1)c1cccc([N+](=O)[O-])c1	.	.	.	?
Cc1ccc(C(=O)NCc2ccco2)cc1[N+](=O)[O-]	.	.	.	.
c1ccc(-c2nn3c(C4CCCCC4)nnc3s2)cc1	.	.	.	20µM
Fc1ccc2nc(Nc3ccccc3)sc2c1	?	.	.	16µM
CC(=O)C(Cl)C(=O)Nc1ccccc1 (stereo unspecified)	.	.	.	3.5µM
Oc1oc(-c2ccc(Br)cc2)nc1C=Nc1ccc(Br)cn1	.	.	.	.
C#CCn1c(S(=O)(=O)Cc2ccc(OC)cc2)nc(-c2ccccc2)c1-c1ccccc1	.	.	25µM	.
CCC(=O)N1CCc2cc(Br)cc(S(=O)(=O)N3CCCC(C(=O)O)C3)c21 (stereo unspecified)	.	.	.	.
CCCCN(C=O)c1c(CC)nc2c(OCCOc3ccccc3)cccn12	.	.	.	.
O=C1NC2(CCc3ccccc3C2)C(=O)N1CCOc1cccc(Cl)c1 (stereo unspecified)	?	.	.	20µM
CCCCCCCSc1nsc(N)n1	.	.	.	12.6µM
CC1Cc2ccccc2N1C(=S)NC1CCCC1 (stereo unspecified)	13µM	.	.	?
Cc1ccc(NC(=S)c2ccccc2)cc1	.	.	.	11µM
COc1ccc(NC(=O)C2Cc3c(-c4ccncc4)ccnc3O2)cc1OC (stereo unspecified)	.	.	.	.
CC(=O)Nc1sc(NC(=O)c2ccco2)nc1-c1cccs1	.	.	.	.
Cc1cccc(N2CCN(C(=O)CS(=O)(=O)Cc3nc(-c4ccccc4F)oc3C)CC2C)c1 (stereo unspecified)	.	.	32µM	.
COc1ccc2c(CC(=O)NNC(=O)c3ccc(C)cc3)coc2c1	.	.	.	.
COc1ccc(N2CCN(c3nc4ccccc4nc3NS(=O)(=O)c3ccccc3)CC2)cc1	.	.	.	20µM
C[C@H](CO)N1C[C@H](C)[C@@H](CN(C)C(=O)Nc2ccc(C(F)(F)F)cc2)Oc2ccc(NC(=O)C3CC3)cc2C1=O	.	.	.	.
CCOC(=O)c1ccc(NC(=O)c2nc[nH]c2C(=O)NCC(=O)OC(C)(C)C)cc1	?	.	?	22µM
Cc1ccc(Cc2c(-c3cccc(Cl)c3)nc3ccc(C)cn23)cc1	.	.	.	28µM
COc1ccc(CC(=O)N2CC3(C)CC2CC(C)(C)C3)cc1 (stereo unspecified)	.	.	.	.
SMILES	Abeta yeast res	aSyn rescue	FUS suppressor	TDP43 rescue
CCCCN(C)C(=O)c1ccc2c(c1)NC(=O)C(CC(C)C)N2 (stereo unspecified)	.	/	.	.
Clc1cccc2sc(N3CCCC3)nc12	.	.	.	13µM
COc1ccc(OC(C)C(=O)NCc2nc(-c3ccc(Cl)cc3)no2)cc1 (stereo unspecified)	.	/	?	16µM
O=C(Nc1ccc2c(c1)CCC2)c1cccc(S(=O)(=O)N2CCN(c3ccccc3)CC2)c1	.	.	14µM	.
COc1cccc(CNC(=O)CCSCc2ccccc2F)c1	.	.	.	14µM
O=C(c1cccc(Cl)c1)N1CCN(c2ncnc3c2cnn3-c2ccccc2)CC1	.	.	.	.
Cc1ccc(-n2ncc3c(NCc4ccccc4)ncnc32)cc1	.	.	.	.
CCOC(=O)c1ccccc1NC(=S)N1CC(C)CC(C)C1 (stereo unspecified)	.	.	.	.
CC(C)(C)c1cc(Cl)c(O)c(NC(=S)NC(=O)c2cccnc2)c1	?	.	.	8.9µM
O=[N+]([O-])c1ccc(N2CCN(C(=S)NC3CCCCC3)CC2)cc1	?	.	.	13µM
COc1ccc(NC(=O)/C(C#N)=C/c2cccnc2)c(OC)c1	?	.	.	.
Clc1ccc(Nc2nc(C3CC3)cs2)cc1	.	.	.	14µM
COc1cc(OC)cc(-c2sc3ccc(OC)cc3c2C#CC(C)(C)O)c1	.	.	?	11µM
N/C(=N\OC(=O)c1ccccc1Cl)c1ccccn1	.	.	.	.
COc1ccccc1C(=O)N1CCN(c2nc3cc(C)cc(C)c3cc2C#N)CC1	.	.	.	11.2µM
CCNC(=O)CSC1=N/C(=C\c2ccc(O)c(OCC)c2)C(=O)N1c1ccc(OC(F)F)cc1	.	.	.	.
N/C(=N\OC(=O)/C=C/c1ccccc1)c1ccc(Cl)cc1	.	.	.	?
Cc1cc(C)c2nc(N3CCCN(C(=O)c4ccco4)CC3)c(C#N)cc2c1	.	/	.	17.8µM
COc1cc(/C=C/C(=O)c2ccccc2)cc(OC)c1OC	/	/	.	/
O=C(Nc1cccc(-c2nc3ccccc3s2)c1)C1=COCCO1	.	.	/	20µM
Cc1ccc(S(=O)(=O)N2CCN(C(=O)CN3CCc4ccccc4C3)CC2)cc1	.	.	.	.
Nc1c(C(=O)c2ccc(Br)s2)oc2ccccc12	.	.	.	13µM
COC(=O)[C@]12CCCCC=C1N(CCc1ccc(OC)c(OC)c1)C(=O)[C@H](CC(=O)NCC13CC4CC(CC(C4)C1)C3)C2	.	.	8.9µM	.
O=C(Nc1ccon1)Nc1cccc(Cl)c1Cl	.	.	.	13µM
CSc1ccc(NC(=O)C2(C)CCN2C(=O)c2sccc2C)cc1 (stereo unspecified)	.	.	.	35µM
SMILES	Abeta yeast res	aSyn rescue	FUS suppressor	TDP43 rescue
Clc1ccc2nc(-c3ccco3)c(Cc3ccsc3)n2c1	.	.	.	.
O=C(O)c1cncc(C#CCC2CCCCC2)c1	.	.	.	14µM
CC(C)c1onc(C(=O)Nc2cccc(Cl)c2)c1[N+](=O)[O-]	.	.	.	10µM
N#CC(C(=O)c1ccccc1Cl)=C1SCCCS1	.	.	.	35µM
CCN1CCN(c2c(/C=C3\SC(=S)N(Cc4ccco4)C3=O)c(C)c(C#N)c(=O)n2C)CC1	.	.	22µM	.
O=c1cc2c(nn1Cc1ccccc1)-c1ccccc1CC2	.	.	.	.
CC(C#N)Sc1ncnc2sc3c(c12)CCC3 (stereo unspecified)	.	.	.	.
C=CCNC(=O)/C(C#N)=C/c1ccccc1Cl	?	.	.	.
C/C(=N\NC(=O)c1nc2ccccn2c1C)c1ccc2c(c1)OCO2	.	.	/	.
